7 compounds from PubChem BioAssay (NCI) can be followed below.

The panel holds about 83,000 compounds, 20% with a hit somewhere; the sample as a whole holds those more often.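 48-hour exposure, single concentration, 96-well plates; percent growth endpoint where 0 means no net growth. Active: below 10.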 Values without a mark were called inactive. Calls of active or inactive are those of the source.

Common to all, as to assay: NCI-60 one-dose screen, 48 h (100 = growth as untreated, 0 = no growth, -100 = all killed)
Details in all cases: 10 µM unless noted

Assay [1] has as its system NCI-H23 lung.
Assay [2] relates to NCI-H226 lung.
The test system of assay [3] is NCI-H322M lung.
Assay [4] relates to HOP-62 NSCLC.
Assay [5] relates to NCI-H460 lung.
For assay [6], the system named is HOP-92 NSCLC.
Assay [7] concerns NCI-H522 lung.
For assay [8], the system named is A549/ATCC NSCLC.
In assay [9] the test system is 786-0 renal.
In assay [10] the test system is COLO 205 colon.
Assay [11] relates to DU-145 prostate.
Assay [12] relates to K-562 leukemia.
Assay [13] deals with MALME-3M melanoma.
Assay [14] relates to MDA-MB-231 breast.
In assay [15] the test system is RXF 393 renal.
Assay [16] has as its system SF-268 CNS.
Assay [17] concerns SF-295 CNS.
The test system of assay [18] is SF-539 CNS.
Assay [19] relates to UACC-257 melanoma.
In assay [20] the test system is M14 melanoma.

Turning to `CC1(C)NCCC[C@]2(C)[C@H]3C=CC4=C5C[C@](C)(CO)CC[C@]5(C)CC[C@@]4(C)[C@]3(C)CC[C@@H]12`, the growth is -84.9% [100 µM] (active) in assay [1]; -59.1% [100 µM] (active) in assay [2]; -99.7% [100 µM] (active) in [3]; -74.5% [100 µM] (active) in [4]; -81.6% [100 µM] (active) in [5]; -76.4% [100 µM] (active) in assay [6]. The growth in assay [7] is -75.6% [100 µM] (active); in assay [8], -66.5% [100 µM] (active); in assay [9], -72% [100 µM] (active); in assay [10], -55.9% [100 µM] (active); in [11], -89.5% [100 µM] (active); in assay [12], -25.4% [100 µM] (active). Besides, the growth in [13] was -82.6% [100 µM] (active); in assay [14] it was -94% [100 µM] (active); in assay [15], -70.4% [100 µM] (active); in [16], -69.9% [100 µM] (active); in assay [17] it was -90.1% [100 µM] (active); in assay [18] it was -93.3% [100 µM] (active). Further, the growth was -80.5% [100 µM] (active) in assay [19] and -82.1% [100 µM] (active) in [20].

Consider `Cc1cc(C)c(-c2cc(O)c(-c3c(C)cc(C)cc3C)cc2O)c(C)c1`, for which the growth in assay [1] was 34.9%; in [2], 64.4%; in [3], 68.6%; in [4] it was 47.2%; in assay [5], 16.9%; in assay [6] it was 94.3%. For the same compound, the growth was -12.7% (active) in assay [7]; 47.6% in assay [8]; 30.4% in [9]; -12.8% (active) in assay [10]; 20.3% in assay [11]; 8.34% (active) in assay [12]. For the same compound, the growth was 54.9% in [13]; 51.5% in assay [14]; 18% in assay [15]; 55.3% in assay [16]; 30.2% in assay [17]; -25.8% (active) in [18]. Moreover, the values for the growth in assay [19] and in [20] were 73.8% and 20.7%, respectively.

Regarding `COC(=O)[C@]1(C)CC[C@]2(C)CC[C@]3(C)C(=CC(=O)[C@@H]4[C@@]5(C)CCC(=O)NC(C)(C)[C@@H]5CC[C@]43C)[C@@H]2C1`, the growth in assay [1] was -77.5% [100 µM] (active); in [2], -58.3% [100 µM] (active); in [3] it was 29.1% [100 µM]; in [4], -70.8% [100 µM] (active); in assay [5] it was -17.2% [100 µM] (active); in assay [6], -85.6% [100 µM] (active). For the same compound, the growth in assay [7] was -73.4% [100 µM] (active); in assay [8], 9.53% [100 µM] (active); in [9], -70.9% [100 µM] (active); in [10] it was -51.2% [100 µM] (active); in [11], -24.1% [100 µM] (active); in assay [12], 4.37% [100 µM] (active). In addition, the growth in assay [13] is -76.4% [100 µM] (active); in assay [14], -80.2% [100 µM] (active); in assay [15], -85.5% [100 µM] (active); in [16], -55.3% [100 µM] (active); in assay [17] it was -70.6% [100 µM] (active); in [18], -85% [100 µM] (active). The growth in [19] was -30.3% [100 µM] (active); in [20], -39.1% [100 µM] (active).

Turning to `Cc1ccccc1OC(=O)c1cccc(Cl)c1`, the growth in assay [1] is 108%; in assay [2], 108%; in assay [3], 114%; in [4], 145%; in [5] it was 109%; in assay [6] it was 101%. Besides, the growth was 95.5% in assay [7]; 102% in assay [8]; 112% in assay [9]; 129% in assay [10]; 126% in assay [11]; 95.4% in assay [12]. Moreover, the growth in [13] is 97.3%; in assay [14], 118%; in [15] it was 113%; in assay [16] it was 101%; in assay [17], 122%; in [18] it was 101%. Also, the growth was 111% in [19] and 110% in assay [20].

As to `CC(C)=CCC[C@](C)(O)[C@H]1CC[C@]2(C)[C@@H]1CC[C@@H]1[C@@]3(C)CC[C@H](OC(=O)CCC(=O)O)C(C)(C)[C@@H]3CC[C@]12C`, the growth is 16.9% [100 µM] in assay [1]; 27.4% [100 µM] in assay [2]; 27.4% [100 µM] in [3]; -5.43% [100 µM] (active) in assay [4]; 4.47% [100 µM] (active) in assay [5]; 13.3% [100 µM] in [6]. Further, the growth is 9.19% [100 µM] (active) in assay [7]; 19.5% [100 µM] in assay [8]; 23% [100 µM] in assay [9]; 12.9% [100 µM] in [10]; 40.8% [100 µM] in assay [11]; 24.2% [100 µM] in assay [12]. The growth in assay [13] was 10.5% [100 µM]; in assay [14], 13.5% [100 µM]; in assay [15] it was 37.8% [100 µM]; in assay [16], 52% [100 µM]; in assay [17], 4.05% [100 µM] (active); in [18] it was 31% [100 µM]. For the same compound, the growth is 28.3% [100 µM] in assay [19] and 30.2% [100 µM] in [20].

With `COc1ccc(C2CC(c3cc(OC)c(OC)c(OC)c3)=NN2C(C)=O)cc1OCC(=O)Nc1nc2ccc(C(F)(F)F)cc2s1` (stereo not given), the growth in assay [1] was 67.3%; in [2], 40.2%; in [3], 79.6%; in assay [4], 57.1%; in assay [5], 67.6%; in [6] it was -3.98% (active). Besides, the growth in assay [7] was 66.6%; in [8], 50.5%; in [9], 60.1%; in assay [10], 85%; in assay [11], 48.5%; in [12], 83.8%. For the same compound, the growth in assay [13] is 68.7%; in [14], 44.8%; in [15], 33.5%; in assay [16], 71.3%; in assay [17], 61.4%; in assay [18], -32.9% (active). For the same compound, the growth in assay [19] is 67.1%; in assay [20], 68%.

Turning to `O=C1COCCN1c1ccc(NCc2cn(Cc3ccccc3)c3ccccc23)cc1`, the growth in assay [1] is 93.7%; in assay [2], -40.1% (active); in [3] it was 86.1%; in assay [4] it was 90.7%; in assay [5] it was 31.9%; in assay [6], 69.5%. The growth is 94.1% in [7]; 81.4% in [8]; 95.3% in [9]; 28.8% in assay [10]; 102% in [11]; 57.3% in [12]. The growth in assay [13] was 95.9%; in assay [14] it was 86.7%; in [15] it was 46.8%; in assay [16] it was 91.9%; in assay [17] it was 61.7%; in assay [18], 91.8%. The growth in assay [19] was 75.4%; in [20], 90.2%.
